In paper PMC5540273 (PLoS ONE, 2017):

What follows are compounds tested on RPS6KA5(Kin.Dom.2-C-terminal). Conditions: concentration: 1 μM, replicates: in singlicate; n = 1.
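Note: KINOMEscan kinase panel screen.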

SMILES	%Inh [%]
O=C(Nc1n[nH]c2nc(-c3ccco3)c(Br)cc12)C1CCN(Cc2ccccc2)C1.O=C(O)[C@H](O)[C@@H](O)C(=O)O (centres unmarked) [SB-742034]	16
Cn1cnc2c(N)ncnc21 [SKF-97623]	0
COc1ccc(Nc2nccc(-c3ccc(NC(=O)c4cc5cc(F)ccc5[nH]4)cc3)n2)cc1 [GSK1229496]	0
CNC(=O)c1ccc(C)c(-n2c(C)cc(OCc3ccc(F)cc3F)c(Br)c2=O)c1	0
Nc1nccc(-c2c(-c3ccc(F)cc3)ncn2C2CCN(Cc3ccccc3)CC2)n1 [SB-219980]	0
Cc1ccc(NC(=O)Nc2ccccc2)cc1-c1ccc(C(=O)Nc2ccncc2)cc1 [GSK1398471]	0
Fc1ccc(-c2nc[nH]c2-c2ccncc2)cc1 [SB-217360]	19
CC(C)c1cc(-c2ccc3c(N)n[nH]c3c2)nc(N)n1 [GSK2250882]	25
Fc1ccc(-c2nc3n(c2-c2ccncc2)CCS3)cc1 [GI98581]	0
CCc1ccc(-c2ccc3c(c2)-c2n[nH]cc2S(=O)(=O)N3C)cc1	0
COc1ccc(CSc2nnc(-c3ccc4c(c3)CCO4)o2)cc1	1
CSc1ccc(-c2nc3n(c2-c2ccncc2)CCC3)cc1 [SKF-105561]	0
COc1cccc(NC(=O)Nc2ccc(C)c(-c3ccc(C(=O)Nc4ccncc4)cc3)c2)c1 [GSK1398474]	40
O=c1cc(N2CCOCC2)nc2n(Cc3cccc(Cl)c3Cl)c3ccccc3n12 [GSK2299009]	2
COC(=O)c1cccc(NC(=O)NC2CCN(c3ccnc(Nc4ccc(F)cc4)n3)C2)c1 (centres unmarked) [GSK1379725]	16
O=C(Nc1n[nH]c2nc(-c3cccs3)c(Br)cc12)C1CC1 [SB-735297]	4
CC(=O)c1c(C)c2cnc(Nc3ccc(N4CCNCC4)cn3)nc2n(C2CCCC2)c1=O	0
CN1c2ccc(-c3ccc(C(N)=O)cc3)cc2-c2[nH]ncc2S1(=O)=O	0
CNc1cc(-c2ccc3c(N)n[nH]c3c2)nc(N)n1 [GSK2224810]	35

SMILES	%Inh [%]
Cn1cncc1C(=O)NC1CCN(c2ccnc(Nc3ccc(F)cc3)n2)C1 (centres unmarked) [GSK1379717]	0
Cn1cncc1-c1cc2c(Nc3ccc(OCc4ccccc4)cc3)ncnc2cn1 [GW281179]	0
COc1ccc(-c2coc3ccc(-c4nnc(C)o4)cc23)cc1	4
Cc1ccc(NC(=O)Nc2ccc(Cl)cc2)cc1-c1ccc(C(=O)Nc2ccncc2)cc1 [GSK1398472]	0
CC(=O)c1c(C)c2cnc(Nc3ccn(C)n3)nc2n(C2CCCC2)c1=O	3
COc1ccc(Nc2nccc(N3CCC(NC(=O)c4cc5ccccc5s4)C3)n2)cc1 (centres unmarked) [GSK1379738]	0
Cc1nccc(-c2c(-c3ccc(F)cc3)ncn2CCCN2CCOCC2)n1.Cl [SB-282975]	8
CC[C@@H]1CO[C@H](C(=O)Nc2ccccc2)CN1c1cc(-c2ccc3c(N)n[nH]c3c2)nc(NC)n1 [GSK2376236]	23
NS(=O)(=O)c1cccc(N/C=C2\C(=O)Nc3ccc(S(=O)(=O)Cc4c(Cl)cccc4Cl)cc32)c1 [GSK398099]	0
Nc1cccc(-c2ccc3c(N)n[nH]c3c2)n1 [GSK2192730]	4
CCCCc1nn2ncccc2c1-c1ccnc(NC2CC2)n1 [GW684374]	11
CNc1nc(-c2ccc3c(N)n[nH]c3c2)cc(N2C[C@@H](C(=O)NC3CCCCC3)OC[C@H]2C)n1 [GSK2375584]	24
COc1cccc(C2=C(Nc3cc(Cl)c(O)c(Cl)c3)C(=O)NC2=O)c1 [SB-390767]	18
COc1ccc(CSc2nnc(-c3ccc4ncsc4c3)o2)cc1C(F)(F)F	10
Cc1c(Cn2c(C)c(C)n3c(=O)cc(N4CCOCC4)nc23)cccc1C(F)(F)F [GSK2328680]	0
CNc1nc(-c2ccc3c(N)n[nH]c3c2)cc(N2C[C@@H](C(=O)Nc3ccccc3)CC[C@H]2C)n1 [GSK2298859]	50
Cc1ccccc1-c1cc(-c2c[nH]nc2-c2ccccn2)ccn1 [GW680061]	0
COc1ccc(Nc2nccc(NCCNC(=O)Nc3cc(C)ccc3C)n2)cc1 [GSK1379899]	0

The compounds below were run on T1, RSK1(Kin.Dom.1-N-terminal). Conditions: concentration: 1 μM, replicates: in singlicate; n = 1.
T1 construct: gene RPS6KA1

SMILES	%Inh [%]
O=C(Nc1n[nH]c2nc(-c3ccco3)c(Br)cc12)C1CCN(Cc2ccccc2)C1.O=C(O)[C@H](O)[C@@H](O)C(=O)O (centres unmarked) [SB-742034]	17
Cn1cnc2c(N)ncnc21 [SKF-97623]	23
COc1ccc(Nc2nccc(-c3ccc(NC(=O)c4cc5cc(F)ccc5[nH]4)cc3)n2)cc1 [GSK1229496]	13
CNC(=O)c1ccc(C)c(-n2c(C)cc(OCc3ccc(F)cc3F)c(Br)c2=O)c1	0
Nc1nccc(-c2c(-c3ccc(F)cc3)ncn2C2CCN(Cc3ccccc3)CC2)n1 [SB-219980]	0
Cc1ccc(NC(=O)Nc2ccccc2)cc1-c1ccc(C(=O)Nc2ccncc2)cc1 [GSK1398471]	15
Fc1ccc(-c2nc[nH]c2-c2ccncc2)cc1 [SB-217360]	0
CC(C)c1cc(-c2ccc3c(N)n[nH]c3c2)nc(N)n1 [GSK2250882]	14
Fc1ccc(-c2nc3n(c2-c2ccncc2)CCS3)cc1 [GI98581]	0
CCc1ccc(-c2ccc3c(c2)-c2n[nH]cc2S(=O)(=O)N3C)cc1	0
COc1ccc(CSc2nnc(-c3ccc4c(c3)CCO4)o2)cc1	0
CSc1ccc(-c2nc3n(c2-c2ccncc2)CCC3)cc1 [SKF-105561]	0
COc1cccc(NC(=O)Nc2ccc(C)c(-c3ccc(C(=O)Nc4ccncc4)cc3)c2)c1 [GSK1398474]	16
O=c1cc(N2CCOCC2)nc2n(Cc3cccc(Cl)c3Cl)c3ccccc3n12 [GSK2299009]	31
COC(=O)c1cccc(NC(=O)NC2CCN(c3ccnc(Nc4ccc(F)cc4)n3)C2)c1 (centres unmarked) [GSK1379725]	8
O=C(Nc1n[nH]c2nc(-c3cccs3)c(Br)cc12)C1CC1 [SB-735297]	14
CC(=O)c1c(C)c2cnc(Nc3ccc(N4CCNCC4)cn3)nc2n(C2CCCC2)c1=O	14
CN1c2ccc(-c3ccc(C(N)=O)cc3)cc2-c2[nH]ncc2S1(=O)=O	0
CNc1cc(-c2ccc3c(N)n[nH]c3c2)nc(N)n1 [GSK2224810]	2

SMILES	%Inh [%]
Cn1cncc1C(=O)NC1CCN(c2ccnc(Nc3ccc(F)cc3)n2)C1 (centres unmarked) [GSK1379717]	16
Cn1cncc1-c1cc2c(Nc3ccc(OCc4ccccc4)cc3)ncnc2cn1 [GW281179]	30
COc1ccc(-c2coc3ccc(-c4nnc(C)o4)cc23)cc1	0
Cc1ccc(NC(=O)Nc2ccc(Cl)cc2)cc1-c1ccc(C(=O)Nc2ccncc2)cc1 [GSK1398472]	27
CC(=O)c1c(C)c2cnc(Nc3ccn(C)n3)nc2n(C2CCCC2)c1=O	0
COc1ccc(Nc2nccc(N3CCC(NC(=O)c4cc5ccccc5s4)C3)n2)cc1 (centres unmarked) [GSK1379738]	22
Cc1nccc(-c2c(-c3ccc(F)cc3)ncn2CCCN2CCOCC2)n1.Cl [SB-282975]	0
CC[C@@H]1CO[C@H](C(=O)Nc2ccccc2)CN1c1cc(-c2ccc3c(N)n[nH]c3c2)nc(NC)n1 [GSK2376236]	7
NS(=O)(=O)c1cccc(N/C=C2\C(=O)Nc3ccc(S(=O)(=O)Cc4c(Cl)cccc4Cl)cc32)c1 [GSK398099]	11
Nc1cccc(-c2ccc3c(N)n[nH]c3c2)n1 [GSK2192730]	24
CCCCc1nn2ncccc2c1-c1ccnc(NC2CC2)n1 [GW684374]	7
CNc1nc(-c2ccc3c(N)n[nH]c3c2)cc(N2C[C@@H](C(=O)NC3CCCCC3)OC[C@H]2C)n1 [GSK2375584]	11
COc1cccc(C2=C(Nc3cc(Cl)c(O)c(Cl)c3)C(=O)NC2=O)c1 [SB-390767]	0
COc1ccc(CSc2nnc(-c3ccc4ncsc4c3)o2)cc1C(F)(F)F	0
Cc1c(Cn2c(C)c(C)n3c(=O)cc(N4CCOCC4)nc23)cccc1C(F)(F)F [GSK2328680]	0
CNc1nc(-c2ccc3c(N)n[nH]c3c2)cc(N2C[C@@H](C(=O)Nc3ccccc3)CC[C@H]2C)n1 [GSK2298859]	0
Cc1ccccc1-c1cc(-c2c[nH]nc2-c2ccccn2)ccn1 [GW680061]	5
COc1ccc(Nc2nccc(NCCNC(=O)Nc3cc(C)ccc3C)n2)cc1 [GSK1379899]	0
